# Data: PubChem BioAssay AID434970 (Sanford-Burnham Center for Chemical Genomics, 2010)
# Hit rate of the full screen: of about 11,000 compounds, about 310 (2.8%) were called active. No stated cut-off is given here; in the data, active means activity change below about -85%; inactive means the rest. For the sample, actives were picked, then their nearest neighbours and some compounds at random.
# Test system: intestinal alkaline phosphatase [Mus musculus]
# Experiment: mouse intestinal phosphatase enzyme activation – biochemical, luminescence, single concentration, confirmation (AID 434970)
# Conditions: purified mouse IAP, CDP-Star luminescence, 30 min, at 10 µM; activation factor: measured here: IAP activation factor, stronger effect = higher value; activity change, negative = activation: stronger effect = lower value
Compound,activation factor,"activity change, negative = activation"
CCCN1C(=O)c2ccc(C(=O)NC3CCCCC3)cc2C1=O,1.07,-6.9% (inactive)
COc1cc(OC)c(C2N(c3ccccn3)C(=O)C3CCCN32)cc1OC (centres undefined),1.11,-10.6% (inactive)
O=C(Nc1ccc(Cl)cc1)Nc1ccc(-c2cnco2)cc1,1.34,-34.5% (inactive)
O=C(Nc1ccc(Br)c(Cl)c1)C1CC1,1.01,-1.05% (inactive)
CN(C)S(=O)(=O)Oc1cccc(C(=O)Nc2ccc(Cl)c(Cl)c2)c1,0.948,5.2% (inactive)
CCC1CCCCN1CCCNC(=O)CNC(=O)Cn1ccc2ccccc2c1=O (centres undefined),0.926,7.35% (inactive)
CC[C@]12c3[nH]c4cc(CCC(=O)N(C)C)ccc4c3CCN1C(=O)[C@@H](CC(=O)NCCN1CCOCC1)C[C@@H]2C(=O)N1CCN(C(=O)C2CC2)CC1,1.07,-6.6% (inactive)
CC(=O)OC(C(=O)NC1CCCCC1)c1cccc(C)c1 (centres undefined),1.04,-4.4% (inactive)
CCn1nnnc1SCC(=O)Nc1cc(C)on1,0.966,3.35% (inactive)
CC(C)S(=O)(=O)c1csc(NC(=O)Nc2ccc(Cl)cc2)c1Cl,2.16,-116% (active)
COc1ccc(-n2c(COc3ccccc3)nnc2SCC(N)=O)cc1,0.967,3.3% (inactive)
Nc1ccccc1NC(=O)c1ccccc1,1.09,-8.9% (inactive)
COc1cc(-c2noc(CCC(N)=O)n2)cc(OC)c1OC,0.884,11.6% (inactive)
C#CCOCCOCCOCCNc1nc(N2CCN(C(=O)CCCCCCCCCCNC(=O)[C@H]([C@@H](C)CC)n3cc(CCCCCN)nn3)CC2)nc(N2CCN(C(=O)CCCCCCCCCCNC(=O)[C@H]([C@@H](C)CC)n3cc(CCCCN=C(N)N)nn3)CC2)n1,15.6,-1460% (active)
COc1ccc2[nH]c3c(c2c1)CCN1C(=O)C(CC(=O)NCCCN(C)C)C[C@H](C(=O)N(C(C)C)C(C)C)[C@@]31C (some centres undefined),1.14,-13.9% (inactive)
C/C(=N\NC(=O)c1nn(C)cc1Br)c1cccc(NC(=O)C2CCCC2)c1,1.03,-3.45% (inactive)
O=C(NCC(=O)N(c1ccccc1)C(C(=O)NC1CCCCC1)c1ccncc1)c1ccco1 (centres undefined),1.01,-1.1% (inactive)
C#CCOCCOCCOCCNc1nc(N2CCN(C(=O)CCCCCCCCCCNC(=O)Cn3cc(CCCCCN)nn3)CC2)nc(N2CCN(C(=O)CCCCCCCCCCNC(=O)[C@H](CO)n3cc(CCCSC)nn3)CC2)n1,2.53,-153% (active)
O=C(Nc1ccc(Cl)c(Cl)c1)Nc1cc(C(=O)N2CCOCC2)ccc1N1CCCCC1,2.67,-167% (active)

Compound,activation factor,"activity change, negative = activation"
C#CCOCCOCCOCCNc1nc(N2CCN(C(=O)CCCCCCCCCCNC(=O)[C@@H](CCSC)n3cc(CCO)nn3)CC2)nc(N2CCN(C(=O)CCCCCCCCCCNC(=O)[C@H](CCCN=C(N)N)n3cc(C[C@@H](C)CC)nn3)CC2)n1,8.61,-761% (active)
Cc1ccccc1NC(=S)NC(NC(=O)COc1ccccc1)C(Cl)(Cl)Cl (centres undefined),1.73,-73% (inactive)
COc1cccc(C(=O)NC2CC3CCCC(C2)N3CC(=O)Nc2ccc(N(C)C)cc2)c1 (centres undefined),0.99,1% (inactive)
O=C1CC(c2ccco2)Sc2nc3ccccc3n21 (centres undefined),0.801,19.9% (inactive)
O=c1ccc(NS(=O)(=O)c2ccc(Cl)cc2)cn1Cc1ccc(Cl)c(Cl)c1,0.948,5.2% (inactive)
Cc1ccc(C)c(CN2CCC(CNC(=O)Nc3ccc(C)c(C)c3)CC2)c1,2.21,-121% (active)
COc1cc(-c2nnc3sc(Cc4ccccc4)nn23)cc(OC)c1OC,0.942,5.85% (inactive)
COc1cc(C2Nc3cc(Cl)c(S(N)(=O)=O)cc3S(=O)(=O)N2)ccc1OCc1ccccc1 (centres undefined),0.84,16% (inactive)
Cc1[nH]ccc(=O)c1OCc1c(Cl)cccc1Cl,0.957,4.3% (inactive)
COC(=O)CCN(C(=O)C1C2CC3CC(C2)CC1C3)c1ccccn1 (centres undefined),0.948,5.2% (inactive)
CCS(=O)(=O)n1nc(-c2ccccc2)nc1N,0.926,7.4% (inactive)
Cc1occc1-c1nnc(SCC(=O)Nc2ccc3c(c2)OCO3)n1CC1CCCO1 (centres undefined),0.919,8.1% (inactive)
CSc1ccc(CN2CCC(n3nccc3NC(=O)CCCc3ccccc3)CC2)cc1,2.27,-126% (active)
COc1cccc(C(CC(=O)Nc2cccc3ccccc23)NC(=O)c2ccccc2)c1 (centres undefined),2.19,-119% (active)
CCn1ncc(CN2CCC(C(=O)Nc3cccc(-c4cccc(F)c4)c3)CC2)c1C,2.83,-183% (active)
COc1cc(NC(=O)NCC2CCN(Cc3ccccc3C)CC2)cc(OC)c1OC,2.9,-190% (active)
Cc1cccc(N/C(N)=N/c2nc(C)cc(C)n2)c1,1.05,-4.7% (inactive)
Cc1cc(-c2csc(NC(=O)c3ccc(=O)[nH]c3)n2)c(C)n1Cc1ccco1,0.347,65.4% (inactive)
